PubChem BioAssay
“And” between values parts separate entries of the source, which are not always exact repeats. Identical values can stand only once. Records with an inconclusive call do not appear. The source made the active and inactive calls. Unless noted, how the calls were made is not given here.

Experiments:
[1] = compounds altering viability of human ES cells (AID 493140); settings: human embryonic stem cell survival screen; stronger effect = higher value;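 further: cells exposed to compounds for four days before counting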
[2] = MELAS cybrid and Rieske KO viability enhancers – cell-based, MELAS cybrids, Rieske KO mouse fibroblasts, CellTiter-Glo, primary screen (AID 1508586;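 active means mean z-score across replicates of 1.96 or higher in either the MELAS or the Rieske mutant cell line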;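 further: z relative to plate mean and SD of compound and empty wells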); settings: low glucose
[3] = target: NAD(+) hydrolase SARM1 (Homo sapiens) (UniProt Q6SZW1); assay: blocking NAD cleavage by SARM1 SAM-TIR – cell lysate, NAD-Glo luminescence (AID 1508614;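 active means compound whose remaining NAD level is above about 45 nM, limit read from the data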); settings: SAM-TIR HEK293T lysate NADase, at 1 µM, stronger effect = higher value
[4] = growth inhibition, single agent or in combination, cell-based, chromothripsis tumors, cisplatin or BGB combos (AID 1671449; in the data active means inhibition above about 80%;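 further: cells exposed for 96 hours; 0% = vehicle DMSO and 100% = killing by high DMSO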); settings: LFS_MB_P medulloblastoma cells
[5] = growth inhibition, single agent and combos, cell-based, chromothripsis tumors, cisplatin or BGB combos (AID 1671450; in the data active means inhibition above about 80%;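 further: cells exposed to compound for four days; 0% = vehicle DMSO and 100% = cell killing by high DMSO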); settings: HDN33 neuroblastoma cells, stronger effect = higher value
[6] = growth inhibition, single agents and combos, ICB984, cell-based, cisplatin or BGB combos, synergistic combos for chromothripsis tumors (AID 1671451); settings: ICB984 medulloblastoma cells, drug combinations, stronger effect = higher value;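 further: cells exposed for 96 hours before readout; 0% = vehicle DMSO and 100% = killing by high DMSO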
[7] = growth inhibition, single agents and combos, LFS_MB_1R, cell-based, cisplatin or BGB combos, synergistic combos for chromothripsis tumors (AID 1671452; in the data active means inhibition above about 80%;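 further: cells exposed for 96 hours before readout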); settings: LFS_MB_1R medulloblastoma cells, stronger effect = higher value
[8] = growth inhibition, single agents and combos, HTB85, cell-based, BGB or cisplatin IC20 combos, synergistic combos for chromothripsis tumors (AID 1671453; in the data active means inhibition above about 80%;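 further: cells exposed for 96 hours before readout; 0% = vehicle DMSO and 100% = high DMSO killing control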); settings: HTB85 osteosarcoma cells, drug combinations, stronger effect = higher value
[9] = growth inhibition, single agents and combos, CRL2098, cell-based, BGB or cisplatin IC20 combos, synergistic combos for chromothripsis tumors (AID 1671454; in the data active means inhibition above about 80%;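 further: cells exposed for 96 h before readout; 0% = vehicle DMSO and 100% = killing by high DMSO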); settings: CRL2098 osteosarcoma cells, drug combinations, stronger effect = higher value
[10] = growth inhibition, single agents and combos, HD-MB03, cell-based, BGB or cisplatin IC20 combos, synergistic combos for chromothripsis tumors (AID 1671455; in the data active means inhibition above about 83%;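 further: 0% = vehicle DMSO and 100% = high DMSO as cytotoxic control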); settings: HD-MB03 medulloblastoma cells, stronger effect = higher value
[11] = growth inhibition, single agents and combos, UWB1.289, cell-based, BGB or cisplatin combos, synergistic combos for chromothripsis tumors (AID 1671456; in the data active means inhibition above about 80%;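 further: cells exposed to compound for four days; 0% = vehicle DMSO and 100% = killing by high DMSO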); settings: UWB1.289 ovarian carcinoma cells, stronger effect = higher value
[12] = growth inhibition, single agents and combos, LFS_MB_2R, cell-based, cisplatin combos, synergistic combos for chromothripsis tumors (AID 1671457; in the data active means inhibition above about 80%;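 further: cells exposed to compound for four days before readout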); settings: LFS_MB_2R medulloblastoma cells, stronger effect = higher value
[13] = growth inhibition, MDA-MB-436, cell-based, BGB or cisplatin combos, synergistic combos for chromothripsis tumors (AID 1671458); settings: MDA-MB-436 breast carcinoma growth inhibition, drug combinations, stronger effect = higher value;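 further: cells exposed for 96 hours; 0% = vehicle DMSO and 100% = killing by high DMSO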
[14] = UWB1.289_BRCA1 ovarian cancer growth, cell-based, BGB or cisplatin combinations (AID 1671459; in the data active means inhibition above about 80%); settings: UWB1.289 BRCA1 ovarian carcinoma, drug combinations, stronger effect = higher value
[15] = drug combination toxicity in non-malignant astrocytes – cell-based, BGB or cisplatin IC20 combos, cytotoxicity control for chromothriptic childhood tumor combination screen (AID 1671460; in the data active means inhibition above about 80%;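 further: cells exposed to compounds for 96 hours before viability readout; 0% = vehicle and 100% = killing control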); settings: Human astrocytes, viability inhibition, drug combinations, at 0.5 µM, stronger effect = higher value
[16] = BT084 cell growth, single and combined drugs, ICGC_MB145, cisplatin and BGB IC40 combos (AID 1671461; in the data active means inhibition above about 80%;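 further: cells exposed to drugs for 96 hours; 0% = vehicle DMSO and 100% = high DMSO full killing control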); settings: BT084 medulloblastoma cells, drug combinations, stronger effect = higher value
[17] = RCMB18 cell growth, single agent and combined, cisplatin and BGB IC40 combos (AID 1671462; in the data active means inhibition above about 80%;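 further: cells exposed to compound for four days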); settings: RCMB18 medulloblastoma cells, stronger effect = higher value
[18] = CRL1545 cell growth, single agent and combined, cisplatin and BGB IC20 combos (AID 1671464; in the data active means inhibition above about 80%;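 further: cells exposed to compound for 96 hours before readout; 0% = vehicle DMSO and 100% = high DMSO killing control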); settings: CRL1545 osteosarcoma cells, stronger effect = higher value
[19] = viability loss in pontine glioma line – cell-based, SU-DIPG-XVII, MIPE5.0, CellTiter-Glo, qHTS, dose response (AID 1347060; cut-off not given, nearly all actives have AC50 up to about 26 µM;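 on AC50: cells exposed to compound for 48 hours before viability readout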); settings: CellTiter-Glo ATP luminescence
[20] = system: Aerobactin synthetase IucA (Klebsiella pneumoniae); assay: inhibition of K. pneumoniae IucA enzyme – biochemical, Tocris library, absorbance (AID 1345561); settings: purified IucA enzyme assay, absorbance (OD) read-out; stronger effect = lower value;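 tested at 8 µM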;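 further: 100% = enzyme without compound and 0% = no enzyme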
[21] = MELAS cybrid survival, CellTiter-Glo 48 h, stronger effect = higher value
[22] = Rieske KO mouse fibroblast survival, CellTiter-Glo 72 h
[23] = measured here: combination with BGB IC40, at 0.05 µM
[24] = measured here: with BGB IC20 combination, at 0.5 µM
[25] = measured here: with cisplatin IC20 combination, at 0.5 µM
[26] = measured here: combination with cisplatin, at 0.5 µM
[27] = measured here: combination with cisplatin, at 5 µM

Sequence of NAD(+) hydrolase SARM1 (Homo sapiens) (Q6SZW1 whole entry, looked up): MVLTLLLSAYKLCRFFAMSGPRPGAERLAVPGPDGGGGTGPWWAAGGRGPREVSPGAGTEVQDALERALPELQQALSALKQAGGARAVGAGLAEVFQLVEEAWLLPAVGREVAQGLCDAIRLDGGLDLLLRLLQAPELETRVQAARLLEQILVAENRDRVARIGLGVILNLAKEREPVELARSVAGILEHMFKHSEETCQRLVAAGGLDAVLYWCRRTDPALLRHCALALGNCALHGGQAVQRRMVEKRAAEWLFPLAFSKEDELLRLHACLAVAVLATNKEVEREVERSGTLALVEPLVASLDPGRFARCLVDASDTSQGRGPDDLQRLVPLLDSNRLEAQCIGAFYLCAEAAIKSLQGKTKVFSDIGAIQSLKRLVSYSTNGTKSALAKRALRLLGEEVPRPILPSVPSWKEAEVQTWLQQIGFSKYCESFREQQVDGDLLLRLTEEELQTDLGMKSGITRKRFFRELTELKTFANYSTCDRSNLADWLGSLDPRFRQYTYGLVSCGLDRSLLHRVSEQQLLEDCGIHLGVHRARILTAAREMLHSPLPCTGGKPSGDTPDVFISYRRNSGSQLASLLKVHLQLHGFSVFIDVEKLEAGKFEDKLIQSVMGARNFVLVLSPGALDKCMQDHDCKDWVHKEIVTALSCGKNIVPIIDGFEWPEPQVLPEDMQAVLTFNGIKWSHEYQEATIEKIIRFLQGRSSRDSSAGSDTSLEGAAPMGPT

## CC(C)N=c1cc2n(-c3ccc(Cl)cc3)c3ccccc3nc-2cc1Nc1ccc(Cl)cc1
[1]
  survival: 11.8 (inactive)
[2]; [21]
  z-score: -0.332 (inactive) and -3.07 (inactive)
[2]; [22]
  z-score: 0.691 and -0.422
[3]
  remaining NAD: 10 nM (inactive)
[4]; at 0.5 µM, stronger effect = higher value
  inhibition: -31% (inactive)
[4]; measured here: combination with BGB IC20, at 0.005 µM
  inhibition: 13.3%
[4]; measured here: combination with BGB IC40, at 0.005 µM
  inhibition: -22.3%
[4]; [23]
  inhibition: -8.73%
[4]; measured here: combination with cisplatin, at 0.5 µM, stronger effect = higher value
  inhibition: -48.5%
[4]; measured here: combination with cisplatin, at 5 µM, stronger effect = higher value
  inhibition: 8.75%
[5]; BGB combo, at 5 µM
  inhibition: -36.1%
[5]; at 0.5 µM
  inhibition: -26.4% (inactive)
[5]; cisplatin combo, at 5 µM
  inhibition: -41.4%
[5]; [24]
  inhibition: -15.2%
[5]; [25]
  inhibition: -29%
[5]; single agent, at 5 µM
  inhibition: -25%
[6]; BGB IC20 combo, at 0.005 µM
  inhibition: -28.4%
[6]; BGB IC40 combo, at 0.005 µM
  inhibition: 4.64%
[6]; BGB IC40 combo, at 0.05 µM
  inhibition: -16%
[6]; at 0.5 µM
  inhibition: -34.9% (inactive)
[6]; cisplatin combo, at 0.05 µM
  inhibition: -16%
[6]; cisplatin combo, at 0.5 µM
  inhibition: -47.3%
[6]; cisplatin combo, at 5 µM
  inhibition: -19.4%
[6]; measured here: 5 uM single agent, at 5 µM
  inhibition: 1.51%
[7]; at 0.5 µM
  inhibition: -25.1% (inactive)
[7]; [23]
  inhibition: -36.1%
[7]; [26]
  inhibition: -57.3%
[7]; [27]
  inhibition: -48.3%
[8]; at 0.5 µM
  inhibition: -37.4% (inactive)
[8]; measured here: with BGB IC20, at 0.5 µM
  inhibition: -54.6%
[8]; measured here: with BGB IC20, at 5 µM
  inhibition: -21.7%
[8]; measured here: with cisplatin IC20, at 0.5 µM
  inhibition: -36%
[8]; measured here: with cisplatin IC20, at 5 µM
  inhibition: -38.1%
[8]; single agent, at 5 µM
  inhibition: -29.1%
[9]; at 0.5 µM
  inhibition: -74.7% (inactive)
[9]; measured here: combination with BGB at IC20, at 0.5 µM
  inhibition: -58.6%
[9]; measured here: combination with cisplatin at IC20, at 0.5 µM
  inhibition: -130%
[10]; at 0.5 µM
  inhibition: -15.1% (inactive)
[10]; measured here: combo with BGB at IC20, at 0.5 µM
  inhibition: -15%
[10]; measured here: combo with cisplatin at IC20, at 0.5 µM
  inhibition: -18.6%
[11]; at 0.5 µM
  inhibition: -8.97% (inactive)
[11]; measured here: inhibition with BGB combination, at 0.05 µM
  inhibition: -17.6%
[11]; measured here: inhibition with cisplatin combination, at 0.05 µM
  inhibition: -17.6%
[12]; at 0.5 µM
  inhibition: -8.06% (inactive)
[12]; [26]
  inhibition: 1.44%
[12]; [27]
  inhibition: -0.801%
[13]; at 0.5 µM
  inhibition: -2.64% (inactive)
[13]; measured here: BGB combination, at 0.5 µM
  inhibition: -2.65%
[13]; measured here: BGB combination, at 5 µM
  inhibition: -11.8%
[13]; measured here: cisplatin combination, at 0.5 µM
  inhibition: -12.6%
[13]; measured here: cisplatin combination, at 5 µM
  inhibition: 0.559%
[14]; BGB combination, concentration series, at 5 µM
  inhibition: -7.22%
[14]; at 0.5 µM
  inhibition: -11.4% (inactive)
[14]; cisplatin combination, concentration series, at 5 µM
  inhibition: 14.7%
[15]
  inhibition: -9.92% (inactive)
[15]; measured here: combo with BGB IC20
  inhibition: 3.64%
[15]; measured here: combo with cisplatin IC20
  inhibition: -24.8%
[16]; at 0.5 µM
  inhibition: -8.65% (inactive)
[16]; cisplatin combination, at 0.5 µM
  inhibition: -22.2%
[16]; cisplatin combination, at 5 µM
  inhibition: -55.6%
[16]; measured here: BGB IC40 combination 0.05 uM, at 0.05 µM
  inhibition: 17%
[16]; single agent, at 5 µM
  inhibition: -11.5%
[17]; at 0.5 µM
  inhibition: -9.43% (inactive)
[17]; cisplatin combo, at 5 µM
  inhibition: -32.6%
[17]; measured here: BGB IC40 combination, at 0.05 µM
  inhibition: -2.04%
[17]; [26]
  inhibition: -6.22%
[17]; single agent, at 5 µM
  inhibition: -9.57%
[18]; at 0.5 µM
  inhibition: -22.8% (inactive)
[18]; [24]
  inhibition: -40.5%
[18]; [25]
  inhibition: -13.9%
[18]; single agent, at 0.05 µM
  inhibition: -3.12%
[18]; single agent, at 5 µM
  inhibition: -18.2%

## COc1cc([C@@H]2c3cc4c(cc3[C@@H](O[C@@H]3O[C@@H]5CO[C@@H](C)O[C@H]5[C@H](O)[C@H]3O)[C@H]3COC(=O)[C@H]23)OCO4)cc(OC)c1O
[19]
  AC50: 1.66 µM (active)
[2]; [21]
  z-score: -0.423 (inactive) and -1.1 (inactive)
[2]; [22]
  z-score: -0.861 and 0.337

## COc1cccc2c1C(=O)c1c(O)c3c(c(O)c1C2=O)C[C@@](O)(C(=O)CO)C[C@@H]3O[C@H]1C[C@H](N)[C@@H](O)[C@H](C)O1
[19]
  AC50: 0.332 µM (active)
[3]
  remaining NAD: 10 nM (inactive)

## CN1[C@@H](CC(=O)c2ccccc2)CCC[C@H]1C[C@H](O)c1ccccc1
[1]
  survival: 11.3 (inactive)
[20]
  remaining activity: 122% (inactive)

## COc1cccc2c1C(=O)c1c(O)c3c(c(O)c1C2=O)C[C@@](O)(C(C)=O)C[C@@H]3OC1CC(N)C(O)C(C)O1 (stereo partly drawn)
[1]
  survival: 2.17 (inactive)
[20]
  remaining activity: 110% (inactive)

## Cc1sc(N)c(C(=O)c2cccc(C(F)(F)F)c2)c1C
[20]
  remaining activity: 120% (inactive)

## CCCCC[C@H](O)/C=C/[C@H]1[C@H](O)CC(=O)[C@@H]1CCCCCCC(=O)O
[1]
  survival: 35.2 (inactive) and 136 (inactive)
[20]
  remaining activity: 115% (inactive)
[19]
  outcome: inactive
[2]; [21]
  z-score: -0.41 (inactive) and -0.106 (inactive)
[2]; [22]
  z-score: -0.367 and -0.604

## CC(=O)SCC(Cc1ccccc1)C(=O)NCC(=O)OCc1ccccc1 (stereo not drawn)
[1]
  survival: 6.5 (inactive)
[19]
  outcome: inactive
[2]; [21]
  z-score: -0.406 (inactive) and 0.283 (inactive) and 0.224 (inactive)
[2]; [22]
  z-score: 0.561 and 0.494 and -0.589
[3]
  remaining NAD: 10 nM (inactive)

## CO/N=C(/C(=O)N[C@@H]1C(=O)N2C(C(=O)O)=C(COC(N)=O)CS[C@H]12)c1ccco1
[1]
  survival: 3.92 (inactive)

## CS(=O)(=O)c1ccc(-c2cc(Br)sc2-c2ccc(F)cc2)cc1
[20]
  remaining activity: 111% (inactive)

## Nc1nc2ccc(Cl)cc2c2nc(-c3ccco3)nn12
[20]
  remaining activity: 120% (inactive)

## COCC1=C(C(=O)OC(C)OC(=O)OC(C)C)N2C(=O)[C@@H](NC(=O)/C(=N\OC)c3csc(N)n3)[C@H]2SC1 (stereo partly drawn)
[2]; [21]
  z-score: -0.0637 (inactive)
[2]; [22]
  z-score: -0.177
[3]
  remaining NAD: 10 nM (inactive)
